According to ChEMBL document CHEMBL1157539, “Thousands of chemical starting points for antimalarial lead identification” (Nature, 2010):

Each compound was assayed on Plasmodium falciparum (assay: GSK_TCMDC: Inhibition of Plasmodium falciparum Dd2 in whole red blood cells, using parasite LDH activity as an index of growth. Test compounds present at 2uM).
Format: functional
`O=C(/C=C/c1ccc(Cl)c(Cl)c1)NCCCCCN1CCC(C(=O)Nc2cccc(Cl)c2)CC1` showed an Inhibition of 0%.
For `Cc1cc(CNCCCCCCNCc2cccc([N+](=O)[O-])c2)ccc1O`, the Inhibition was 0%.
With `CCCCOC(=O)c1ccc(Nc2cc(C)nc3ccc(OC)cc23)cc1` the Inhibition was 96%.
Work on `CN1CCC(NCc2ccc(-c3cccc(S(=O)(=O)NCc4ccccc4)c3)cc2)CC1.O=C(O)C(F)(F)F` yielded an Inhibition of 94%.
`COc1ccc(F)cc1-c1ccccc1CNC(=O)c1cnn(-c2ccc([N+](=O)[O-])cc2)c1C(F)(F)F` gave an Inhibition of 75%.

The compounds below were run on HepG2 (assay: GSK_TCMDC: Percent inhibition of human HepG2 cell line. Test compounds present at 10uM.).
Format: functional
Work on `COc1ccc(-c2cnc(NCc3ccccc3)nc2)cc1CNC1CCN(C)CC1.O=C(O)C(F)(F)F` yielded an Inhibition of 19%.
Compound `COc1ccc(CC(=O)Nc2ccc(Nc3nc(C)cc(N(C)C)n3)cc2)cc1` has an Inhibition of 17%.
`O=C(Nc1cccc(-c2nn3ccccc3c2-c2ccnc(Nc3ccc(C(=O)N4CCOCC4)cc3)n2)c1)c1c(F)cccc1F` was tested, and the Inhibition was 72%.
For `O=C(c1ccco1)N1CCN(c2ccc([N+](=O)[O-])c(NC3CC3)c2)CC1`, the Inhibition was 0%.
`O=C(NCCCCN1CCC(c2c[nH]c3ccccc23)CC1)c1ccc(-c2ccc(C(F)(F)F)cc2)cc1` was tested, and the Inhibition was 34%.
Work on `Cc1[nH]cnc1CSCCNC(=N)NCCCCCCCCNC(=N)NCCSCc1nc[nH]c1C.Cl` yielded an Inhibition of 24%.
`CCOc1cc(C(=O)NC2CCN(Cc3ccccc3)CC2)ccc1-c1nc2cc(Cl)ccc2[nH]1` was tested, and the Inhibition was 10%.
`CC1CCN(C(=O)C(Cc2c[nH]c3ccccc23)NS(=O)(=O)c2ccc(Cl)cc2)CC1` (stereo unspecified) gave an Inhibition of 0%.
With `Cc1cnc(Nc2cccc(CCN3CCOCC3)c2)nc1NC(C)C.Cl` the Inhibition was 53%.
Work on `CN(C)CCNCc1nc(-c2ccc3c(Nc4ccc(Cl)cc4F)ccnc3c2)cs1` yielded an Inhibition of 0%.
In the case of `O=C(Nc1ccc(Br)cc1)N(CCN1CCOCC1)CC(O)COCc1ccc(Cl)c(Cl)c1.O=C(O)C(F)(F)F` (stereo unspecified), the Inhibition is reported as 16%.
With `O=C(Nc1cccc(CN2CCN(Cc3ccc(O)cc3)CC2)c1)c1cc2ccccc2s1.O=C(O)C(F)(F)F` the Inhibition was 15%.
For `CCc1ccc(NC(=O)c2cccc(CN3CCCN(Cc4ccc(OC)cc4)CC3)c2)cc1.O=C(O)C(F)(F)F`, the Inhibition was 35%.
`Br.Oc1ccc(CCNCCCCCCNCCc2ccc(Cl)cc2)c(Cl)c1O` showed an Inhibition of 23%.
`CCn1ccc2c(N3CCCCS3(=O)=O)cc(C(=O)N[C@@H](Cc3ccccc3)[C@H](O)CNC(C)(C)CCCC(C)C)cc21` showed an Inhibition of 23%.
With `CC(NCC(O)Cn1c2ccccc2c2ccccc21)c1ccccc1.O=C(O)c1ccccc1` (stereo unspecified) the Inhibition was 37%.
In the case of `CC(C)(C(=O)Nc1ccc(C2CCC(NCC3CC3)CC2)c(Cl)c1)c1ccc(C(F)(F)F)cc1` (stereo unspecified), the Inhibition is reported as 64%.
`COc1ccc(C(=O)N2CCC3(CC2)C(=O)N(CC(=O)NCC2CCCCC2)CN3c2ccccc2)c(OC)c1` gave an Inhibition of 6%.
With `CCN(CC)/C(=N/C(=N)NCc1cccc(Cl)c1)NCCCCCCN/C(=N\C(=N)NCc1cccc(Cl)c1)N(CC)CC` the Inhibition was 17%.
`O=[N+]([O-])c1ccc(C(O)P(=O)(c2ccccc2)c2ccccc2)cc1` (stereo unspecified) gave an Inhibition of 1%.
`FC(F)(F)c1ccc2[nH]c(-c3ccc(-c4cccc(CN5CCN(CCN6CCOCC6)CC5)c4)cc3)nc2c1.O=C(O)C(F)(F)F` showed an Inhibition of 47%.
For `O=c1cc(NCC2(CNCc3cn(Cc4ccccc4)c4ccccc34)CCCCC2)[nH]c2ccccc12`, the Inhibition was 27%.
Compound `COc1cc2nc(N3CCC(CNC(=O)c4ccc(-c5ccc(C#N)cc5)cc4)CC3)nc(N)c2cc1OC` has an Inhibition of 21%.
With `O=C(Nc1cccc(C(F)(F)F)c1)c1cccc(S(=O)(=O)NCC2CCCN(Cc3ccccc3)C2)c1.O=C(O)C(F)(F)F` (stereo unspecified) the Inhibition was 17%.
Work on `CC(C)NCc1ccc(-c2ccc(NS(=O)(=O)c3cccc4cccnc34)cc2)cc1.O=C(O)C(F)(F)F` yielded an Inhibition of 27%.
In the case of `CN(C)CC1CCCN1Cc1ccccc1-c1cnn(C)c(=O)c1Oc1ccc(F)cc1.O=C(O)C(F)(F)F` (stereo unspecified), the Inhibition is reported as 29%.
In the case of `CCC(c1ccccc1)c1nn2c(-c3cccs3)nnc2s1` (stereo unspecified), the Inhibition is reported as 10%.
In the case of `Cc1nc(C)c(-c2ccc(-c3ccc(F)cc3)cc2)c(O)c1Br`, the Inhibition is reported as 12%.
Compound `COC(=O)c1ccc(-c2ccc(-c3cccnc3)cc2C)cc1` has an Inhibition of 81%.
`O=[N+]([O-])c1cc(/C=N/Nc2nc3nonc3nc2Nc2ccc(F)cc2)c(Cl)cc1Cl` was tested, and the Inhibition was 5%.
`COc1ccc2ncc(F)c(CCN3CC[C@@H](CNCc4nc5c(cc4C)SCC(=O)N5)C3)c2n1.Cl` was tested, and the Inhibition was 14%.
